# Screening data as filed in PubChem BioAssay.
# Shown is part of a subset that was picked to be rich in hits.
# ClpP mod: qHTS Assay for Activators of ClpP; actives 1.9% (n = 340,000); purified B. subtilis ClpP, FRET peptide cleavage, 20 min; AID 651965, 2013; Potency, µM (highest dose often 57.5 µM), for the others: top-dose activity change, negative = active; active = well fitted falling curve with a large enough effect; inconclusive = small, poorly fitted or top-dose-only effect; inactive = no such curve, though single readings can be large or run the other way; note: potency is the fitted concentration of half-maximal effect; the source files actives as falling curves though it sought activators and does not explain the sign; nearly all actives have a fitted effect of over 65% in size
#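 Purified B. subtilis ClpP, 10 microg/mL final in Tris/HCl pH8 with KCl, BSA, glycerol and Tween-20, cleaved an Abz/nitrotyrosine-quenched decapeptide. Fluorescence (ex 320, em 430) was read at 0 and 20 min at room temperature. Delta was normalized to 5.8 microM ADEP and DMSO/no-enzyme controls.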
# N370S GC mod: N370S glucocerebrosidase modulation, Gaucher chaperone candidate | P04062 | N370S GC spleen homogenate, 4MU-glucoside fluorescence | Potency, µM (top dose mostly 59.4 µM), without a hit: top-dose activity change, negative = inhibition, most hits filed as inhibitors | actives 0.092% (n = 330,000);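 note: potency is the fitted concentration of half-maximal effect; 0% = full enzyme activity and -100% = no enzyme basal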
# Apoferritin bind: binds horse apoferritin like a general anesthetic | actives 0.074% (n = 350,000) | P02791 | apoferritin/1-aminoanthracene competitive binding, fluorescence | Potency, µM (doses to about 77.5 µM), without a hit: at the top dose activity change, negative = displacement, actives largely listed as inhibitors; note: potency is the fitted concentration of half-maximal effect; % is set by controls: 0 for no effect and ±100 for the full control effect; nearly all actives have a fitted effect of over 20% in size
#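 10 uM apoferritin + 50% sat. 1-AMA, PBS; cpd 10 min RT; Ex380/Em535 endpoint; normalized to free probe vs complex; 4-param Hill fit; propofol titration as pos. ctrl.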
# GRP78 ERSR act: induces the endoplasmic reticulum stress response in human glioma cells | U87-MG GRP78 promoter luciferase reporter, 16 h | Potency, µM, for the others: at the highest dose activation, usual class: activators | actives 0.02% (n = 420,000); note: potency is the fitted concentration of half-maximal effect; series mostly up to about 76 µM; % of control where 0% means no effect; nearly all actives have a fitted effect of over 35% in size
#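 ERSR induction read as luciferase luminescence (Bright-Glo, 10 min at room temperature) in stably transfected human U87-MG glioma cells exposed to compounds for 16 h, using GRP78 as sensor.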
# CBFb RUNX1 block: blocks binding between human CBF-beta and RUNX1; 230,000 tested, under 10 active; AlphaScreen CBFb-His/RUNX1-biotin binding, biochemical; Q01196+Q13951; Potency, µM (series often up to 59.8 µM), for inactives: at the top dose activity, negative = inhibition, usual class: inhibitors; note: % of control where 0% means no effect
# Target sequence (Q01196 whole entry, looked up): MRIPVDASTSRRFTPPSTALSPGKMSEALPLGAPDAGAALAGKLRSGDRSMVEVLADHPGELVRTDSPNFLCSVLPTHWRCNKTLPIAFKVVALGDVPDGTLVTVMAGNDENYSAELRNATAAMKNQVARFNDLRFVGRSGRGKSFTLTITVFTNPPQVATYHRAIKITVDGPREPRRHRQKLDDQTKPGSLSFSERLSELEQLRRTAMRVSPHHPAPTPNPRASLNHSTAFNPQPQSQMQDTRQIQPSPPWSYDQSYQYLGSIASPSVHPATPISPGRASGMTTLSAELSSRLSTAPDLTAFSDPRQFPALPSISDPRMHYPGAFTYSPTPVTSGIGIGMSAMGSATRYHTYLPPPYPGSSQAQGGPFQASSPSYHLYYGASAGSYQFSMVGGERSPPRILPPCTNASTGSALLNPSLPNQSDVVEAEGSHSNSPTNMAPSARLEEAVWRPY
# Target sequence (Q13951 whole entry, looked up): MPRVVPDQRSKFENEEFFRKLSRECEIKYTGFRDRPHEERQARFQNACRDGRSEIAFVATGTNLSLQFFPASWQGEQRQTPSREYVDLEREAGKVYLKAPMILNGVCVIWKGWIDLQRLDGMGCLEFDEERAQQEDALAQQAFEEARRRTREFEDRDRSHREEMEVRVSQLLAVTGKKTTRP
#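 CBFb-His/RUNX1-biotin, 30 nM each, preincubated 20 min RT; compound 15 min RT; Ni + streptavidin beads 50 ng each, 90 min RT; AlphaScreen read.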
# a7 integrin act: activates integrin-mediated alleviation for muscular dystrophy | alpha7betagal myoblasts, beta-gal FDG fluorescence, 48 h | Potency, µM (series often up to 38.3 µM), inactives show top-dose activation, most hits filed as activators | actives 0.064% (n = 350,000) | AID 624291;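 note: potency is the fitted concentration of half-maximal effect; 100% = response of the positive control SU9516; nearly all actives have a fitted effect of over 60% in size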
#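 alpha7betagal+/- myoblasts (passage 13, 250/well) treated 48 h at 37C with compounds at 1:260 dilution of DMSO stock. Lysed, then beta-galactosidase activity read as FDG fluorescence (ex 480/em 540) after 30 min, with pre-read for autofluorescence.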
# ClpP validation: inhibits B. subtilis ClpP protease, hit validation; shares compounds with ClpP mod; purified B. subtilis ClpP, FRET-FV substrate cleavage, 20 min; Potency, µM (top dose mostly 57.5 µM), without a hit: top-dose activity change, negative = inhibition, usual class: inhibitors; actives 40% (n = 470); AID 743245; note: potency is the fitted concentration of half-maximal effect; % is set by controls: 0 for no effect and ±100 for the full control effect; nearly all actives have a fitted effect of over 70% in size
# * = called active by the depositor; ? = inconclusive; nt = no result given; [ ] = remark or other dose. Unless noted, calls come from the whole dose curve; as a rule, active = well fitted curve in the direction sought with a large enough effect; inconclusive = small, poorly fitted or top-dose-only effect, or another doubt; inactive = no such curve, though single readings can be large; an effect the other way counts as inactive or inconclusive.
SMILES,ClpP mod,N370S GC mod,Apoferritin bind,GRP78 ERSR act,CBFb RUNX1 block,a7 integrin act,others
O=C(Cc1ccccc1)Oc1ccc(N2C(=O)C3CCCCC3C2=O)cc1 (stereo unspecified),1%,4%,1%,0%,0%,-5%,
CO/C1=C\C(C)=C\[C@@H](C)[C@@H](O)[C@@H](C)C/C(C)=C/C=C/[C@H](OC)[C@@H]([C@@H](C)[C@@H](O)[C@H](C)[C@@]2(O)C[C@@H](O)[C@H](C)C(C(C)C)O2)OC1=O (stereo partly specified),nt,-21%,-7%,3%,15%,nt,
Cc1cc(OCc2nn[nH]n2)c2c3c(c(=O)oc2c1)CCCC3,6.3µM*,0%,-8%,-4%,6%,20%,ClpP validation=27µM*
Nc1cccc2c1Cc1cc([N+](=O)[O-])ccc1-2,28µM*,nt,nt,-1%,nt,-12%,
CCCC1(CC(C)C)C(=O)NC(=S)NC1=O,28µM*,nt,nt,1%,nt,2%,
CCc1c(C)c2ccc(OCC(N)=O)cc2oc1=O,6.3µM*,4%,2%,1%,6%,13%,
COc1ccc(OCCn2c(NC(=O)c3ccc(OC)cc3)nc3ccccc32)cc1,33%,nt,51%,2%,nt,nt,
O=C1SC(Cc2ccccc2)C(=O)N1c1ccccc1 (stereo unspecified),-1%,2%,-6%,-5%,27%,7.9µM*,
CN1CCN(C(=O)COc2ccc3ccccc3c2)CC1,nt,-13%,-1%,1%,nt,16%,
COc1cccc(C(=O)CCN[C@@H](C)[C@H](O)c2ccccc2)c1,nt,nt,nt,-11%,nt,nt,
O=C1C(Cl)=C(Cl)C(=O)C(Cl)=C1Cl,nt,-8%,-17%,-11%,?,nt,
C[C@@H]1CC[C@@]2(OC1)O[C@H]1[C@@H](O)[C@H]3[C@@H]4CC[C@H]5C[C@@H](O[C@@H]6O[C@H](CO)[C@H](O[C@@H]7O[C@H](CO)[C@@H](O)[C@H](O[C@@H]8OC[C@@H](O)[C@H](O)[C@H]8O)[C@H]7O[C@@H]7O[C@H](CO)[C@@H](O)[C@H](O[C@@H]8O[C@H](CO)[C@@H](O)[C@H](O)[C@H]8O)[C@H]7O)[C@H](O)[C@H]6O)[C@H](O)C[C@]5(C)[C@H]4CC[C@]3(C)[C@H]1[C@@H]2C,nt,0%,nt,nt,5%[21.7 µM],nt,
COCCNC(=O)c1c(NC(=O)c2ccco2)n(Cc2ccccc2)c2nc3ccccc3nc12,25µM*,?,252%,-4%,7%,-36%,
CN1CCN(C(=O)COc2ccc(-c3nc4ccccc4s3)cc2)CC1,25µM*,-13%,-17%,-9%,1%,-1%,
CN(C)c1ccc(N)cc1,nt,-10%,nt,nt,nt,nt,
ClC1=C(Cl)C(Cl)(C2(Cl)C(Cl)=C(Cl)C(Cl)=C2Cl)C(Cl)=C1Cl,nt,-7%,-8%,?,nt,nt,
COc1ccc2c3c1OC1C(O)C=CC4[C@@H](C2)NCC[C@]314 (stereo partly specified),nt,nt,nt,0%,nt,nt,
CCC(C)OC(=O)c1c(N)n(Cc2cccs2)c2nc3ccccc3nc12 (stereo unspecified),14µM*,?,177%,-4%,?,-10%,
C(=NC1CCCCC1)=NC1CCCCC1,nt,-1%,nt,nt,11%[21.7 µM],nt,
COc1ccc(C(=O)C(C)(C)NO)cc1,2%,6%,-7%,-5%,1%,8%,
Cc1c(N=Cc2c(O)n(Cc3ccco3)c(=O)[nH]c2=O)c(=O)n(-c2ccccc2)n1C,11µM*,0%,-15%,-2%,7%,4%,
COP(=O)(OC)c1nc(-c2cccc3ccccc23)oc1NCCc1ccccc1,-1%,?,357%,-5%,-6%,1%,
COc1ccccc1NC(=O)c1oc2ccccc2c1NC(=O)c1ccccc1C(F)(F)F,206%,nt,7%,-3%,nt,nt,ClpP validation=31µM*
S=c1[nH]nc(-c2cccs2)n1C1CCCCC1,32µM*,9%,3%,-4%,3%,28%,
Cc1ccc2cc3cc(C(=O)N4CCC5(CC4)OCCO5)oc3nc2c1,14µM*,5%,-7%,5%,-2%,-40%,
SMILES,ClpP mod,N370S GC mod,Apoferritin bind,GRP78 ERSR act,CBFb RUNX1 block,a7 integrin act,others
Cc1cc(NC(=O)c2cccn(Cc3cccc(Cl)c3)c2=O)no1,35µM*,nt,-13%,-2%,nt,nt,
CCOC(=O)c1c(N)n(CCN2CCCCC2)c2nc3ccccc3nc12,32µM*,nt,408%,-4%,6%,-42%,
COc1ccc(C(=O)CCNc2ccc(F)cc2)cc1,28µM*,-4%,2%,0%,10%,-11%,
COc1ccc(Cl)cc1NC(=O)C1CCN(c2nnc(C)c3c(C)n(-c4ccccc4)nc23)CC1,28µM*,nt,-13%,-3%,nt,nt,
CCON=C(CC)C1=C(O)CC(c2c(C)cc(C)cc2C)CC1=O (stereo unspecified),nt,nt,nt,-3%,nt,nt,
C=CCOCC1CO1 (stereo unspecified),nt,-2%,nt,nt,2%[21.7 µM],nt,
CNC(=O)Oc1ccc(-c2cn3cc(Cl)ccc3n2)cc1,8.9µM*,?,-8%,-8%,-1%,-17%,ClpP validation=?
CCCCNC(C)(C)[P+](=O)O,nt,nt,nt,-5%,nt,nt,
